Screening data: PubChem, Buhrlage Lab, Dana-Farber Cancer Institute and Novartis Institutes for BioMedical Research (Cambridge, Mass)
USP17 block – blocks human USP17 ubiquitin-rhodamine cleavage | purified USP17, Ub-rhodamine cleavage fluorescence, 3 h | 47,000 compounds, 6.5% hits | A8MUK1 | AID 1645855 | inhibition, % at 50 µM
USP28 inh – human USP28 deubiquitinase inhibition. 47,000 compounds, 3% hits. inhibition, % at 25 µM. Q96RU2. purified USP28, Ub-rhodamine cleavage fluorescence, 30 min
OTUD3 block – blocks human OTUD3 ubiquitin-rhodamine cleavage. Q5T2D3. purified OTUD3, Ub-rhodamine fluorescence, 2 h. inhibition, % at 25 µM. 47,000 compounds, 0.7% hits. AID 1645858
Target sequence (Q5T2D3 whole entry, looked up): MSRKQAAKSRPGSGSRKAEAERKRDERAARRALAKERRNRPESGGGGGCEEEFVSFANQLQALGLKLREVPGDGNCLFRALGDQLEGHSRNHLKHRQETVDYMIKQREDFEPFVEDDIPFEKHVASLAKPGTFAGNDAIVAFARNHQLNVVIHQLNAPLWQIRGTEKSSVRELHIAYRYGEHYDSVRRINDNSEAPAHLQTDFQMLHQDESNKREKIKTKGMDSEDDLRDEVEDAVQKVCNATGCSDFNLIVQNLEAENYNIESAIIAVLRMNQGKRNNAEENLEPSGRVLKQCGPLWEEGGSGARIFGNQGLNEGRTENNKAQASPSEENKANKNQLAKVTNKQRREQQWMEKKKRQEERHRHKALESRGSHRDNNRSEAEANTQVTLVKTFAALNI
USP30 block – human USP30 deubiquitinase inhibition; Q70CQ3; purified USP30, Ub-rhodamine cleavage fluorescence; inhibition, % at 25 µM; 47,000 compounds, 5.3% hits; AID 1645860
Each line names hits and unclear results; the compound was inactive in the other large screens. This is a sample that favours compounds with a hit; in the whole collection about 11% have one here. No stated cut-off is given here; in the data, active means inhibition above about 30%; inactive means the rest.

O=C(Cn1nc(-c2ccc3c(c2)OCCO3)ccc1=O)Nc1ccc(Oc2ccccc2)cc1	USP17 block 31.4
CN1[C@@H](CCC(=O)N2CCN(c3ccccn3)CC2)CNC(=O)[C@@H]2[C@H]1CCN2C1CCCCC1	none
Cc1ncncc1C(=O)N1CCCC(C)(c2ncc(Cc3cccc(F)c3)o2)C1 (configuration not stated)	OTUD3 block 82.3
Cc1nc(-c2cccc(S(=O)(=O)NCc3ccc(N(C)C)cc3)c2)no1	none
CN1CCc2cc(C(CNC(=O)COc3ccccc3)N3CCCCC3)ccc21 (configuration not stated)	none (no result: USP17 block)
CC1CCCCN1C(=O)c1ncn2c1CN(C)S(=O)(=O)c1ccccc1-2 (configuration not stated)	none
CCc1ccc(NC(=O)CSc2nnnn2-c2cccnc2)cc1	USP28 inh 31
C[C@@H]1CCC2(C)CC[C@]3(C)C(=CCC4[C@@]5(C)CCC(O)C(C)(C)C5CC[C@]43C)C2[C@H]1C (some centres not stated)	none
Cc1cccc(C(=O)Nc2ccc3c(c2)nc(CSc2nccc(C)n2)n3C)c1	USP28 inh 93
CCc1cccc(C)c1-n1nnnc1C1(N)CCCC1	none
Cc1ccccc1-c1nc(CN(C)S(=O)(=O)c2ccccc2)c(C)o1	USP30 block 55.5
CC(=O)Nc1ccc(NC(=O)CCc2c(C)c3c(C)nn(-c4ccccc4)c3n(C)c2=O)cc1	none
O=C(COC(=O)Cn1cnc2ccccc21)Nc1ccc2c(c1)OCCO2	USP28 inh 55.6
Cc1c(C)c(C)c2[nH]c(-c3ccc4c(c3)OCO4)nc2c1C	USP17 block 47, USP30 block 49
O=C(COc1ccccc1)N1CCCC(c2nc3ccccc3[nH]2)C1 (configuration not stated)	none
Cc1ccc(CN2CCCn3nc(C(=O)NCc4ccccc4C)cc3C2=O)cc1	USP17 block 49.8, USP30 block 52.1
O=C(CN1C(=O)c2ccccc2Sc2ccc(C(=O)N3CCCC3)cc21)Nc1ccccc1Cl	USP17 block 52, USP28 inh 38
CCOc1ccccc1CNC(=O)C1CCCN(c2nc3ccccc3[nH]2)C1 (configuration not stated)	none
CCn1c(=O)c(CCC(=O)NCc2ccc(OC)cc2)c(C)c2c(C)nn(-c3ccccc3C)c21	USP17 block 70, USP28 inh 56, USP30 block 77
O=C(CCCn1c(=O)c2sccc2n(CC(=O)NCCC2=CCCCC2)c1=O)NCc1ccc2c(c1)OCO2	USP17 block 49.9, USP28 inh 32.2
Cc1ccc(-c2nc3c(c(=O)c4ccccc4n3C)c(=O)n2-c2ccc(F)cc2)cc1	USP17 block 43
Cc1nc(C2CCN(C(=O)Cn3cncn3)CC2)c2sccn12	none
CCc1ccc(OCc2nnc(SCC(=O)Nc3ccccc3OC)n2Cc2ccccc2)cc1	USP17 block 52.5, USP30 block 49.3
N#Cc1ccc(C(=O)Nc2cnc(N3CCCCCC3)nc2)cc1	USP17 block 53 (no result: USP28 inh, USP30 block)
O=C(c1ccc2cc[nH]c2c1)N1CCC(Nc2cccnc2)C1 (configuration not stated)	USP17 block 67.9, OTUD3 block 55.0
COc1ccc(-c2cc3ncnc(NC(C)c4ccco4)c3s2)cc1 (configuration not stated)	USP17 block 58
CC(=O)c1ccc(NC(=O)CSc2nc3nc(C)ccc3o2)cc1	USP17 block 46.2
C[C@@H]1CC[C@H]2C(C)(C)[C@H](O)[C@@H](O)C[C@]2(C)[C@@]12Cc1c(O)cc3c(c1O2)CNC3=O	none
COc1ccc(N2CCCS2(=O)=O)cc1NC(=O)c1ccccc1OC	USP28 inh 35.4
Cn1c(SCC(=O)c2ccc(F)cc2)nnc1-c1cc2ccccc2o1	USP17 block 73, USP30 block 88
CCCCCCCCCCCCCCCc1cc(O)cc(O)c1C(=O)O	USP17 block 88.6, USP28 inh 52.8, OTUD3 block 36.3, USP30 block 55.5
COc1ccccc1CNC(=O)Nc1cccc2ccccc12	USP17 block 53, USP30 block 30
CCOC(=O)N1CCC(NC(=O)C2CCCN(c3nc4ccccc4o3)C2)CC1 (configuration not stated)	none
CC(OC(=O)c1cc(S(=O)(=O)Nc2ccccc2F)ccc1Cl)C(=O)Nc1ccc([N+](=O)[O-])cc1C(F)(F)F (configuration not stated)	none
O=C(Nc1ccnn1Cc1ccccn1)c1cccnc1Sc1ccc(Cl)cc1	none
COc1ccc(NC(=O)COC(=O)Cn2cnc3ccccc32)cc1OC	none
O=c1[nH]c(=O)c2c(-c3cccc4ccccc34)ccnc2[nH]1	none
COc1ccc(S(=O)(=O)c2cnc3cc(OC)c(OC)cc3c2NCc2ccccc2)cc1	none
Cn1c(CCN2CCCC2)nc2cc(NC(=O)c3ccccc3)ccc21	USP17 block 59
O=C(NC1CCCC1)c1cn(-c2cc(-c3nc(C4CC4)no3)ccn2)cn1	none
O=C1N(Cc2ccc(Cl)cc2)c2ccccc2S(=O)(=O)N1Cc1ccccc1	none
CC1=CC(=O)CC(C)(C)C1(O)/C=C/C(C)=C\C(=O)O (configuration not stated)	none
Cn1cc(C2CCCN2Cc2cnn(-c3ccccc3)n2)cn1 (configuration not stated)	none
COc1ccc(CC(=O)Nc2cc(-c3ccccn3)no2)cc1	none
CSc1nc(Cc2ccc(Cl)cc2)nc2ccccc12	USP28 inh 56
Cc1ccc(-n2c(=O)c3ccccc3n(Cc3c(F)cccc3Cl)c2=O)cc1	USP17 block 62
COc1ccc(CCn2c(-c3ccccc3C)nc3c(c(=O)c4ccccc4n3C)c2=O)cc1	none (no result: USP17 block)
COc1ccc(NC(=O)Cn2c(=O)n(-c3ccc(CC(=O)NCc4ccco4)cc3)c(=O)c3ccccc32)cc1Cl	none
COc1ccc2c(c1)c(C(=O)CSc1ncnc3c1oc1ccccc13)c(C)n2C	none
COc1cccc(CNC(=O)C2CCCN(c3nnc(N4CCCC4=O)s3)C2)c1OC (configuration not stated)	none
CC(C)=CCC/C(C)=C/CC/C(C)=C/Cc1c(C)[nH]c2ccccc2c1=O	none
COc1ccc(Nc2nc(C(=O)NCCCN3CCCC3=O)cc3occc23)cc1	none
CC(C)OCCCNc1nnc(-c2nc(C3CC3)no2)c2ccccc12	none
COc1ccccc1-n1ccn2cc(-c3ccc(C)c(C)c3)nc2c1=O	USP17 block 31
Cc1cccc(CNC(=O)Cn2cc(-c3nnco3)c3ccccc32)c1	USP17 block 45.9
Cn1c2ccccc2c(=O)c2c(=O)n(Cc3ccccc3)c(-c3ccccc3F)nc21	USP17 block 66
O=C(NC1CCCC1)C1CN(C(=O)Nc2ccc(F)cc2)CC12CCOCC2 (configuration not stated)	none
COc1ccc(C(=O)N2C[C@H]3CC[C@@H](N(C)c4cnccn4)[C@H]3C2)cn1	none
Cc1ccc(NC(=O)Cc2nnc3c(-c4nc(C5CC5)no4)cccn23)cc1	USP17 block 52, USP30 block 36
CC(=O)c1cccc(S(=O)(=O)Nc2ccccc2-c2ccccc2)c1	none
O=C(Cn1c(=O)n(Cc2ccncc2)c(=O)c2ncccc21)Nc1cccc(F)c1	none
COc1ccc(CCNC(=O)CCn2c(=O)c3ccccc3n(Cc3ccc(F)cc3)c2=O)cc1OC	USP17 block 45.7, USP28 inh 31.1, USP30 block 42.9
